Assay results from PubChem BioAssay AID1159580 (chemical genetic matrix, 2015).
In all, about 5,500 compounds went through this assay and about 2,000 (36%) were called active. Roughly 18% stayed inconclusive and do not appear here. Rule as the data show it: active = normalized growth mostly below about 0.91 (no sharp cut-off); inconclusive = no clear call, values can overlap the other calls; inactive = mostly above about 0.92. Some of the results follow.

Assay: chemical genetic growth profiling, strain panel (AID 1159580);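 also: tested at 20 µM; growth read once vehicle control cultures reached saturation at 30 °C; 1 = growth at the plate median or of vehicle wells; lower values mean less growth of the strain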
Details: growth OD

Measured: normalized growth

Clc1ccc(Cl)cc1
inactive: S. cerevisiae deletion strains, locus YAL013W, strain DEP1, hits give low values 1.01 | S. cerevisiae deletion strains, locus YBR021W, strain FUR4, hits give low values 1.01 | S. cerevisiae deletion strains, locus YBR229C, strain ROT2, hits give low values 1.01 | S. cerevisiae deletion strains, locus YCL029C, strain bik1, hits give low values 0.994 | S. cerevisiae deletion strains, locus YDL035C, strain GPR1, hits give low values 1.02 | S. cerevisiae deletion strains, locus YDL074C, strain BRE1, hits give low values 1.04 | S. cerevisiae deletion strains, locus YDL101C, strain DUN1, hits give low values 1.02 | S. cerevisiae deletion strains, locus YDL134C, strain PPH21, hits give low values 1 | S. cerevisiae deletion strains, locus YDL185W, strain tfp1, hits give low values 0.968 | S. cerevisiae deletion strains, locus YDL192W, strain arf1, hits give low values 0.983 | S. cerevisiae deletion strains, locus YDR101C, strain arx1, hits give low values 0.986 | S. cerevisiae deletion strains, locus YDR150W, strain NUM1, hits give low values 1 | S. cerevisiae deletion strains, locus YDR162C, strain NBP2, hits give low values 1.01 | S. cerevisiae deletion strains, locus YDR318W, strain mcm21, hits give low values 0.99 | S. cerevisiae deletion strains, locus YDR388W, hits give low values 0.988 | S. cerevisiae deletion strains, locus YDR502C, strain sam2, hits give low values 0.993 | S. cerevisiae deletion strains, locus YEL061C, strain CIN8, hits give low values 1 | S. cerevisiae deletion strains, locus YER110C, hits give low values 0.979 | S. cerevisiae deletion strains, locus YER155C, strain BEM2, hits give low values 1.01 | S. cerevisiae deletion strains, locus YER167W, strain BCK2, hits give low values 1.01 | S. cerevisiae deletion strains, locus YGL078C, strain dbp3, hits give low values 0.974 | S. cerevisiae deletion strains, locus YGL086W, strain mad1, hits give low values 1 | S. cerevisiae deletion strains, locus YGL248W, strain PDE1, hits give low values 1.01 | S. cerevisiae deletion strains, locus YGR078C, strain PAC10, hits give low values 1.02 | S. cerevisiae deletion strains, locus YGR135W, strain pre9, hits give low values 0.99 | S. cerevisiae deletion strains, locus YGR229C, strain SMI1, hits give low values 1.02 | S. cerevisiae deletion strains, locus YGR252W, strain gcn5, hits give low values 0.964 | S. cerevisiae deletion strains, locus YHR030C, strain SLT2, hits give low values 1.01 | S. cerevisiae deletion strains, locus YHR079C, strain IRE1 (second series), hits give low values 0.989 | S. cerevisiae deletion strains, locus YHR094C, strain hxt1, hits give low values 0.987 | S. cerevisiae deletion strains, locus YHR129C, strain ARP1, hits give low values 1.01 | S. cerevisiae deletion strains, locus YHR200W, strain rpn10, hits give low values 0.988 | S. cerevisiae deletion strains, locus YIL066C, strain RNR3, hits give low values 1.02 | S. cerevisiae deletion strains, locus YIL073C, strain SPO22, hits give low values 1.01 | S. cerevisiae deletion strains, locus YIL125W, strain kgd1, hits give low values 0.972 | S. cerevisiae deletion strains, locus YIR030C, strain dcg1, hits give low values 0.987 | S. cerevisiae deletion strains, locus YJL095W, strain BCK1, hits give low values 1.02 | S. cerevisiae deletion strains, locus YJL134W, strain LCB3, hits give low values 1.01 | S. cerevisiae deletion strains, locus YJL168C, strain set2, hits give low values 0.983 | S. cerevisiae deletion strains, locus YJL187C, strain SWE1 (second series), hits give low values 1.01 | S. cerevisiae deletion strains, locus YJR043C, strain POL32, hits give low values 1 | S. cerevisiae deletion strains, locus YJR075W, strain HOC1, hits give low values 1.01 | S. cerevisiae deletion strains, locus YKL009W, strain mrt4, hits give low values 1 | S. cerevisiae deletion strains, locus YKL068W, hits give low values 0.984 | S. cerevisiae deletion strains, locus YKL085W, strain MDH1 (second series), hits give low values 0.982 | S. cerevisiae deletion strains, locus YKL085W, strain MDH1, hits give low values 0.982 | S. cerevisiae deletion strains, locus YKL190W, strain CNB1, hits give low values 1.02 | S. cerevisiae deletion strains, locus YKR001C, strain vps1, hits give low values 0.989 | S. cerevisiae deletion strains, locus YLR039C, strain RIC1, hits give low values 1.04 | S. cerevisiae deletion strains, locus YLR058C, strain SHM2, hits give low values 1.01 | S. cerevisiae deletion strains, locus YLR102C, strain apc9, hits give low values 0.993 | S. cerevisiae deletion strains, locus YLR262C, strain YPT6, hits give low values 1.04 | S. cerevisiae deletion strains, locus YLR268W, strain sec22, hits give low values 0.999 | S. cerevisiae deletion strains, locus YLR330W, strain CHS5, hits give low values 1 | S. cerevisiae deletion strains, locus YLR342W, strain FKS1 (second series), hits give low values 0.997 | S. cerevisiae deletion strains, locus YLR371W, strain rom2, hits give low values 0.981 | S. cerevisiae deletion strains, locus YLR418C, strain cdc73, hits give low values 0.974 | S. cerevisiae deletion strains, locus YML016C, strain PPZ1, hits give low values 1.01 | S. cerevisiae deletion strains, locus YML032C, strain rad52, hits give low values 0.986 | S. cerevisiae deletion strains, locus YML124C, strain tub3, hits give low values 0.987 | S. cerevisiae deletion strains, locus YMR078C, strain ctf18, hits give low values 0.99 | S. cerevisiae deletion strains, locus YMR223W, strain ubp8, hits give low values 0.984 | S. cerevisiae deletion strains, locus YMR263W, strain SAP30, hits give low values 1.01 | S. cerevisiae deletion strains, locus YMR307W, strain GAS1, hits give low values 1.03 | S. cerevisiae deletion strains, locus YNL067W, strain RPL9B, hits give low values 1.02 | S. cerevisiae deletion strains, locus YNL128W, strain TEP1, hits give low values 1.02 | S. cerevisiae deletion strains, locus YNL153C, strain GIM3, hits give low values 1.01 | S. cerevisiae deletion strains, locus YNL233W, strain BNI4, hits give low values 1.02 | S. cerevisiae deletion strains, locus YNL250W, strain rad50, hits give low values 0.963 | S. cerevisiae deletion strains, locus YNL271C, strain bni1, hits give low values 0.98 | S. cerevisiae deletion strains, locus YNL298W, strain CLA4, hits give low values 0.98 | S. cerevisiae deletion strains, locus YNL307C, strain MCK1, hits give low values 0.991 | S. cerevisiae deletion strains, locus YNL322C, strain KRE1, hits give low values 1.01 | S. cerevisiae deletion strains, locus YNR052C, strain pop2, hits give low values 0.981 | S. cerevisiae deletion strains, locus YOL006C, strain TOP1, hits give low values 1.05 | S. cerevisiae deletion strains, locus YOL012C, strain htz1 0.71 | S. cerevisiae deletion strains, locus YOL147C, strain pex11, hits give low values 0.992 | S. cerevisiae deletion strains, locus YOR061W, strain CKA2, hits give low values 1.01 | S. cerevisiae deletion strains, locus YOR069W, strain VPS5, hits give low values 1.01 | S. cerevisiae deletion strains, locus YOR136W, strain idh2, hits give low values 0.985 | S. cerevisiae deletion strains, locus YOR144C, strain elg1, hits give low values 0.994 | S. cerevisiae deletion strains, locus YOR184W, strain ser1, hits give low values 0.997 | S. cerevisiae deletion strains, locus YOR316C, strain cot1, hits give low values 0.989 | S. cerevisiae deletion strains, locus YPL055C, strain LGE1, hits give low values 1.02 | S. cerevisiae deletion strains, locus YPL241C, strain CIN2, hits give low values 1.01 | S. cerevisiae deletion strains, locus YPR119W, strain clb2, hits give low values 0.988 | S. cerevisiae deletion strains, locus YPR141C, strain kar3, hits give low values 0.975 | S. cerevisiae deletion strains, locus YPR163C, strain tif3, hits give low values 0.991 | S. cerevisiae deletion strains, locus YPR167C, strain met16, hits give low values 0.985 | S. cerevisiae deletion strains, strain wtn01, hits give low values 0.987 | S. cerevisiae strains, strain wild type, hits give low values 1.01
